{
  "source": "PubChem BioAssay AID938",
  "about": "(National Center for Advancing Translational Sciences (NCATS), 2007)",
  "note": "Several values for one entry are separate records, joined by “and”; a condition that tells them apart may be missing. Equal values may be shown once. The whole screen tested about 73,000 compounds, of which about 1,800 (2.5%) were called active. Another 13% or so got no clear call; they are omitted. Calls come from the whole dose curve; as a rule, active = well fitted activation curve with a large enough effect; inconclusive = small, poorly fitted or top-dose-only effect; inactive = no such curve, though single readings can be large or run the other way. What follows is part of a selection rich in actives, with near analogues and random picks from the rest. Where a call stands in place of a potency, no number is given.",
  "data": [
    {"assay": "qHTS Assay for Agonists of the Thyroid Stimulating Hormone Receptor: Activators of Intracellular cAMP Concentrations in Parental HEK 293; note: nearly all actives have a fitted effect of over 55% in size; note: potency is the fitted concentration of half-maximal effect", "conditions": "parental HEK293 CNG cAMP sensor, membrane potential fluorescence; series mostly up to 57.1 µM", "source_text": "NIH Chemical Genomics Center [NCGC]\nNIH Molecular Libraries Screening Centers Network [MLSCN]\nPI Name: Dr. Marvin Gershengorn\nThis cell based assay utilized a cyclic nucleotide gated ion channel (CNG) as a biosensor for cAMP induction. HEK 293 cells stably expressing the modified CNG were purchased from BD biosciences (http://www.atto.com/products/actone/features_benefits.shtml) . Stimulation of cAMP production causes the CNG to open and subsequent membrane depolarization to occur. A fluorescent membrane potential dye (BD biosciences) was utilized to detect cAMP stimulation in cells.\nThe cells were maintained in DMEM medium (Invitrogen) containing 10 % FBS (Hyclone), 100 units/ml Penicillin, 100 ug/ml Streptomycin (Invitrogen), and 250 ug/ml Geneticin (Invitrogen) and 1 ug/ml Puromycin (Invitrogen) at 37C in 5% CO2. This assay was used as a counterscreen to \"qHTS Assay for Agonists of the Thyroid Stimulating Hormone Receptor\", to control for compounds signaling through endogenous receptors and other targets of HEK 293 cells.\nNCGC Assay Protocol Summary:\nHigh Throughput Screening. Freshly passaged cells were dispensed into 1536-well assay plates at 4 ul/well in DMEM containing phenol red (Invitrogen), 10% FCS (Hyclone), and 100 units/ml Penicillin, 100 ug/ml Streptomycin (Invitrogen) and incubated at 37 C with 5% CO2 for 20 to 36 hrs before the robotic screening. The screen was initiated by addition of 4 ul/well membrane potential dye containing 100 uM RO 20-1724 (Sigma Aldrich), followed by 60 min incubation at room temperature to allow for dye equilibration across the cell membrane. 23 nl/well compound or control was then added to the assay plates, which were incubated for additional 30 min before reading a Envision fluorescence plate reader (Perkin Elmer) in bottom-read mode for fluorescence intensity (emission at 590 nm).\nKeywords: cAMP, CNG Ion Channel, quantitative high throughput screening, qHTS, HTS, probe identification, CNG, cAMP, cyclic nucleotide gated ion channel PubChem", "values": [
      {"compound": "CCCC(=O)Nc1ccccc1N1CCN(C(=O)c2ccccc2)CC1", "Potency": "15.8 µM (active)"},
      {"compound": "Fc1ccc(OCc2nn3c(Cn4nnc5ccccc54)nnc3s2)cc1", "Potency": "inactive"},
      {"compound": "O=C(CC(Cc1ccccc1)C(=O)O)NCCc1ccc2c(c1)OCO2", "note": "(configuration not stated)", "Potency": "inactive"},
      {"compound": "COc1ccc2[nH]c(=O)c(CN(Cc3nnnn3CCc3ccccc3)CC3CCCO3)cc2c1", "note": "(configuration not stated)", "Potency": "inactive"},
      {"compound": "CCOc1ccccc1C(=O)NCc1ccco1", "Potency": "inactive"},
      {"compound": "O=C(c1csnn1)N1CCC2(CC1)CN(c1ncccn1)C2", "Potency": "inactive"},
      {"compound": "Cc1ccc(C(=O)Nc2ccccc2C(=O)NC2CCCCC2)cc1S(=O)(=O)N1CCOCC1", "Potency": "15.8 µM (active)"},
      {"compound": "CN1CCC(CNC(=O)c2ccc(-n3c(=O)c(=O)[nH]c4ccccc43)cc2)CC1", "Potency": "inactive"},
      {"compound": "O=C(NCc1ccco1)c1nc(-c2ccccc2)n(-c2ccccc2)n1", "Potency": "inactive"},
      {"compound": "COC(=O)c1ccc(NC(=O)c2ccco2)cc1", "Potency": "inactive"},
      {"compound": "NCCCNCCCCN(CCCN)/[N+]([O-])=N/O", "Potency": "inactive"},
      {"compound": "O=C1C(c2ccccn2)=[N+]([O-])c2ccccc21", "Potency": "inactive"},
      {"compound": "Cc1cccc(C)c1NC(=O)CCCSc1nnc(-c2ccco2)n1-c1ccccc1", "Potency": "20 µM (active)"},
      {"compound": "COC(=O)[C@@H](NC(=O)NCc1cccc(OC)c1)C(C)C", "Potency": "inactive"},
      {"compound": "Cc1cc(NC(=O)CN2CCCCC2C)nc2c1c(=O)oc1ccccc12", "note": "(configuration not stated)", "Potency": "inactive"},
      {"compound": "CCOC(=O)c1sc(NC(=S)n2cc(C)cn2)c(C(=O)OCC)c1C", "Potency": "inactive"},
      {"compound": "COCCNc1nc(-n2nc(C)cc2C)nc2sc3c(c12)CCCC3", "Potency": "15.8 µM (active)"},
      {"compound": "COc1ccc(N2CCN(C3CC(=O)N(c4ccc5c(c4)OCCO5)C3=O)CC2)cc1", "note": "(configuration not stated)", "Potency": "inactive"},
      {"compound": "CC[C@@H]1Cc2cc(O)ccc2C2=C1c1ccc(O)cc1C[C@H]2CC", "Potency": "6.31 µM (active)"},
      {"compound": "CC(C)(C)c1ccc(OC2C=CC(C#Cc3ccccc3)OC2CO)cc1", "note": "(configuration not stated)", "activation": "12.6% [at 11.4 µM] (inactive)"},
      {"compound": "COc1cccc(Cn2c(=O)c(-c3cc(F)cc(F)c3)nc3cnc(OC)nc32)c1", "Potency": "inactive"},
      {"compound": "O=c1c2ccccc2nnn1CSc1nc2sc3c(c2c(=O)n1CC1CCCO1)CCC3", "note": "(configuration not stated)", "Potency": "inactive"},
      {"compound": "CCCNC(=O)OC[C@@H]1O[C@H](c2ccccc2)C=C[C@@H]1Oc1ccc(OC)cc1", "activation": "1.38% [at 11.4 µM] (inactive)"},
      {"compound": "CN1CCC2(CC1)NC(=O)NC2=O", "Potency": "inactive"},
      {"compound": "CCOC(=O)c1cc2occc2n1CC(=O)N1CCN(C(=O)c2ccco2)CC1", "Potency": "inactive"},
      {"compound": "COc1ccc(/C=C/NC(=O)Cc2ccc(OC)c(OC)c2)cc1", "activation": "28.5% [at 11.4 µM] (inactive) and 7.24% [at 11.4 µM] (inactive)"},
      {"compound": "O=C(Nc1ccc(Oc2ccccc2)cc1)c1ccco1", "Potency": "inactive"},
      {"compound": "Cn1c(=O)n2n(c1=O)[C@H]1[C@H](O)[C@H]3O[C@H]3C(=O)[C@H]1CC2", "activation": "0.42% [at 11.4 µM] (inactive)"},
      {"compound": "CCCn1c(C)nc2c(NCCCCN(CC)CC)nc(C)nc21", "Potency": "inactive"},
      {"compound": "COc1ccc(C(=O)CSc2nnc(COc3ccccc3)n2Cc2ccco2)cc1", "Potency": "15.8 µM (active)"},
      {"compound": "O=C(c1cnccn1)N1CCC2(CCN(Cc3cc(C(F)(F)F)cc(C(F)(F)F)c3)CC2)CC1", "Potency": "inactive"},
      {"compound": "CCOc1ccc(Nc2oc(Cc3ccccc3)nc2C#N)cc1", "Potency": "inactive"},
      {"compound": "Cc1cc(/C=N/n2cnnc2)c(C)n1-c1ccc2ncccc2c1", "Potency": "3.98 µM (active)"},
      {"compound": "COc1c(C)cccc1C(=O)Nc1cc(Cl)ccc1N1CCOCC1", "Potency": "25.1 µM (active)"},
      {"compound": "COC(=O)[C@@]1(Cc2ccc(F)cc2)[C@H]2c3cc(C(=O)N(C)C)n(CCc4c[nH]c5ccc(OC)cc45)c3C[C@H]2CN1C(=O)c1ccccc1", "Potency": "inactive"},
      {"compound": "Cc1cccc(C(=O)O)c1[N+](=O)[O-]", "Potency": "inactive"},
      {"compound": "COc1ccc(C(C(O)C(=O)c2c[nH]c3ccccc23)N2CCN(c3ccccc3)CC2)cc1", "note": "(configuration not stated)", "Potency": "inactive"},
      {"compound": "Cc1ccc(OCC(=O)Nc2ccc(-c3nnc(-c4ccco4)o3)cc2)cc1", "Potency": "inactive"},
      {"compound": "COc1ccc(C(=O)N2CCC3(CC2)CCN(c2ccccn2)CC3)cc1", "Potency": "inactive"},
      {"compound": "Fc1ccc(Br)cc1/C=N/n1cnnc1", "Potency": "inactive"},
      {"compound": "CCc1c(C)sc(NC(=O)OC)c1C(=O)N1CCOCC1", "Potency": "inactive"},
      {"compound": "NS(=O)(=O)c1cc(C(=O)O)c(Cl)c([N+](=O)[O-])c1Cl", "activation": "-3.67% [at 11.4 µM] (inactive)"},
      {"compound": "COc1ccccc1CN1CC2(CCN(S(=O)(=O)c3ccccc3)CC2)C1", "Potency": "inactive"},
      {"compound": "CCOc1cccc(-c2nnc3sc(COc4ccc(OC)cc4)nn23)c1", "Potency": "31.6 µM (active)"},
      {"compound": "COc1ccccc1CNCc1cccs1", "Potency": "inactive"},
      {"compound": "O=c1c(CCc2ccccc2)nc2cncnc2n1C1CC1", "Potency": "inactive"},
      {"compound": "C[C@@H](C(=O)Nc1ccc2ccccc2c1)[C@@H]1C[C@@]1(C)[C@@H](NC(=O)c1cccnc1)c1ccccc1", "Potency": "inactive"},
      {"compound": "O=NO", "Potency": "inactive"},
      {"compound": "O=C(c1cccc(F)c1)N1CCC2(CC1)CCN(c1ccccc1)CC2", "Potency": "inactive"},
      {"compound": "Cc1ccc(C(=O)CSc2nnc(Cn3nnc4ccccc43)n2C)cc1", "Potency": "inactive"},
      {"compound": "O=C(Nc1cccc(F)c1)N1CCC2(CC1)CCN(S(=O)(=O)c1ccccc1)CC2", "Potency": "inactive"},
      {"compound": "Cc1ccc(N2CCN(c3ccc(C)cc3)C2c2ccccn2)cc1", "Potency": "inactive"},
      {"compound": "CCC(=O)Oc1cccc(C(=O)Nc2ccc(-c3nnc(-c4ccco4)o3)cc2)c1", "Potency": "inactive"},
      {"compound": "Cc1cc(OCC(=O)O)c(Cl)cc1Cl", "activation": "18.1% [at 11.4 µM] (inactive)"},
      {"compound": "N#Cc1ccc(C(c2nnnn2CCc2ccccc2)N2CCCCCC2)cc1", "note": "(configuration not stated)", "Potency": "15.8 µM (active)"},
      {"compound": "CC(=O)N1[C@H](C)C=C[C@]1(Cc1ccccc1)C(=O)NCc1ccccn1", "Potency": "inactive"},
      {"compound": "CN1CCC2(CC1)CCN(S(=O)(=O)c1ccccc1)CC2", "Potency": "3.98 µM (active)"},
      {"compound": "O=C(Nc1cccc(NC(=O)N2CCN(c3ccccc3)CC2)c1)N1CCN(c2ccccc2)CC1", "Potency": "inactive"},
      {"compound": "CCCOc1ccc(NC(=O)C2CCCNC2=O)cc1", "note": "(configuration not stated)", "Potency": "inactive"},
      {"compound": "COCCn1c(CN2CCC(Cc3ccccc3)CC2)nc2c1c(=O)n(C)c(=O)n2C", "Potency": "inactive"},
      {"compound": "Cc1ccc(OCc2nc(C#N)c(N3CCCC3)o2)cc1", "Potency": "20 µM (active)"},
      {"compound": "CC(=O)OCC(=O)[C@@]1(O)CC[C@@H]2[C@H]3CCC4=CC(=O)C=C[C@]4(C)[C@]3(F)[C@@H](O)C[C@@]21C", "Potency": "inactive"}
    ]}
  ]
}
